Laboratory results reported in PubChem BioAssay (Tox21).
Inconclusive results are not listed. Calls of active or inactive are those of the source. Unless noted, calls come from the whole dose curve; as a rule, active = well fitted curve in the direction sought with a large enough effect in the repeat runs; inconclusive = weak or mixed curves; inactive = no such curve, though single readings can be large; an effect the other way counts as inactive or inconclusive.

Columns and labels:
[1] = qHTS assay to identify small molecule antagonists of the glucocorticoid receptor (GR) signaling pathway - cell viability counter screen (AID 720693); note: nearly all actives have a fitted effect of over 55% in size
[2] = qHTS assay for identifying genotoxic compounds that show differential cytotoxicity against isogenic chicken DT40 cell lines with known DNA damage response pathways - wild type cell line (AID 743012); note: nearly all actives have a fitted effect of over 60% in size; note: potency is the fitted concentration of half-maximal effect
In short: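 First, wild type DT40 cells were plated at 300 per well and equilibrated about 0.5 h at 37 C/5% CO2. Next, compounds in DMSO were added and exposure lasted 40 h. Finally, CellTiter-Glo was added for 30 min at room temperature and luminescence recorded.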

[3] = qHTS assay for identifying genotoxic compounds that show differential cytotoxicity against isogenic chicken DT40 cell lines with known DNA damage response pathways - Rev3 mutant cell line (AID 743014); note: nearly all actives have a fitted effect of over 55% in size; note: potency is the fitted concentration of half-maximal effect
[4] = qHTS assay for identifying genotoxic compounds that show differential cytotoxicity against isogenic chicken DT40 cell lines with known DNA damage response pathways - Rad54/Ku70 mutant cell line (AID 743015); note: nearly all actives have a fitted effect of over 60% in size; note: potency is the fitted concentration of half-maximal effect
[5] = target: Androgen receptor (Homo sapiens) (UniProt P10275); assay: qHTS assay to identify small molecule antagonists of the androgen receptor (AR) signaling pathway (AID 743035; active = well fitted inhibition curve with a large enough effect in the signal ratio in the repeat runs, not every such curve was filed as active; the % refers to the signal ratio; note: potency is the fitted concentration of half-maximal effect)
In short: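 Beta-lactamase FRET read (2 h RT incubation with LiveBLAzer B/G) following 16 h of compound plus R1881 treatment of AR-UAS-bla HEK293 cells, which had been pre-incubated 4 h at 37C.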

[6] = target: Androgen receptor (Homo sapiens) (UniProt P10275); assay: qHTS assay to identify small molecule agonists of the androgen receptor (AR) signaling pathway (AID 743036; active = well fitted activation curve with a large enough effect in the signal ratio in the repeat runs, with a control signal flat, not every such curve was filed as active; the % refers to the signal ratio)
In short: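 Following a 4 h settling period, AR-UAS-bla HEK293 cells were dosed with compounds for 16 h at 37C. A 2 h room-temperature incubation with LiveBLAzer B/G FRET substrate preceded the fluorescence measurement.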

[7] = target: Androgen receptor (Homo sapiens) (UniProt P10275); assay: qHTS assay to identify small molecule agonists of the androgen receptor (AR) signaling pathway using the MDA cell line (AID 743040; note: nearly all actives have a fitted effect of over 20% in size)
In short: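 Luminescence from ONE-Glo, read after 30 min at room temperature, reflects MMTV-driven luciferase in MDA-kb2 cells (AR- and GR-responsive). Treatment lasted 16 h at 37C, 0% CO2.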

[8] = qHTS assay to identify small molecule antagonists of the androgen receptor (AR) signaling pathway using the MDA cell line - cell viability counter screen (AID 743041; note: nearly all actives have a fitted effect of over 45% in size)
In short: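 Viability counter screen run alongside the AR antagonist reporter: cells seeded 5 h before compound, R1881 added, 16 h incubation at 37C without CO2, fluorescent CellTiter-Fluor signal quantified.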

[9] = qHTS assay to identify small molecule antagonists of the thyroid receptor (TR) signaling pathway - cell viability counter screen (AID 743064); note: nearly all actives have a fitted effect of over 50% in size; note: potency is the fitted concentration of half-maximal effect
In short: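 CellTiter-Fluor readout, 30 min at 37 °C/5% CO2, following 23.5 h incubation of GH3.TRE-Luc cells with test compound and 1 nM T3 (final).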

[10] = qHTS assay to identify small molecule antagonists of the thyroid receptor (TR) signaling pathway (AID 743065); note: nearly all actives have a fitted effect of over 55% in size; note: potency is the fitted concentration of half-maximal effect
In short: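 GH3.TRE-Luc rat pituitary cells carrying two TR response elements driving luciferase were plated for 4 h, given compound plus 1 nM T3 (final), and incubated 23.5 h at 37 C. ONE-Glo luminescence measured reporter inhibition; CellTiter-Fluor fluorescence tracked cytotoxicity.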

[11] = test system: thyroid hormone receptor (rat, GH3 cells); assay: qHTS assay to identify small molecule agonists of the thyroid receptor (TR) signaling pathway (AID 743066; calls by dose curve)
[12] = target: Estrogen receptor (Homo sapiens) (UniProt P03372); assay: qHTS assay to identify small molecule antagonists of the estrogen receptor alpha (ER-alpha) signaling pathway (AID 743069; active = well fitted curve in the direction sought with a large enough effect in the signal ratio in the repeat runs, not every such curve was filed as active; the % refers to the signal ratio)
In short: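 Estradiol-stimulated ER-alpha-UAS-bla HEK293 cells, 18 hr compound exposure at 37C. LiveBLAzer B/G substrate, 2 hr RT, fluorescence read.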

[13] = qHTS assay to identify small molecule antagonists of the estrogen receptor alpha (ER-alpha) signaling pathway - cell viability counter screen (AID 743074; calls by dose curve;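 note: HEK293 cells carrying ER-alpha-UAS-bla reporter stimulated with 17beta-estradiol; nearly all actives have a fitted effect of over 45% in size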)
[14] = target: Estrogen receptor (Homo sapiens) (UniProt P03372); assay: qHTS assay to identify small molecule agonists of the estrogen receptor alpha (ER-alpha) signaling pathway (AID 743075; calls by dose curve;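 note: HEK293 GripTite cells with ER-alpha and UAS-driven beta-lactamase reporter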)
[15] = qHTS assay to identify small molecule antagonists of the estrogen receptor alpha (ER-alpha) signaling pathway using the BG1 cell line - cell viability counter screen (AID 743081);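 note: compound given together with 17beta-estradiol as the ER stimulus; series mostly up to about 70 µM; nearly all actives have a fitted effect of over 45% in size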
Aromatase (Homo sapiens) = Aromatase (Homo sapiens) (UniProt P11511); assay: qHTS assay to identify aromatase inhibitors (AID 743083); note: series mostly up to about 70 µM; nearly all actives have a fitted effect of over 55% in size
[16] = target: Estrogen receptor (Homo sapiens) (UniProt P03372); assay: qHTS assay to identify small molecule agonists of the estrogen receptor alpha (ER-alpha) signaling pathway using the BG1 cell line (AID 743079); note: nearly all actives have a fitted effect of over 20% in size; note: potency is the fitted concentration of half-maximal effect
[17] = qHTS assay to identify small molecule antagonists of the estrogen receptor alpha (ER-alpha) signaling pathway using the BG1 cell line (AID 743080; calls by dose curve;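 note: BG1 cells stimulated with 17beta-estradiol alongside compound; series mostly up to about 70 µM; nearly all actives have a fitted effect of over 25% in size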)
In short: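 Endogenous full-length ER-alpha in BG1-Luc-4E2 cells drives a stably integrated 4×ERE luciferase gene; compounds were tested against 17beta-estradiol over 21.5 h, with luminescence and multiplexed viability fluorescence recorded.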

[18] = qHTS assay to identify small molecule antagonists of the androgen receptor (AR) signaling pathway - cell viability counter screen (AID 743033; note: nearly all actives have a fitted effect of over 45% in size)
[19] = target: Androgen receptor (Homo sapiens) (UniProt P10275); assay: qHTS assay to identify small molecule antagonists of the androgen receptor (AR) signaling pathway using the MDA cell line (AID 743042; note: nearly all actives have a fitted effect of over 55% in size)
In short: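 MDA-kb2 cells (human breast carcinoma, stably carrying an MMTV-luciferase reporter responsive to AR and GR) were plated at 3,000 cells/well and preincubated 5 hr at 37C, then given compound plus R1881 agonist for 16 h. ONE-Glo luminescence was read.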

Measured: Potency

Estrogen receptor (Homo sapiens), sequence (P03372 whole entry, looked up): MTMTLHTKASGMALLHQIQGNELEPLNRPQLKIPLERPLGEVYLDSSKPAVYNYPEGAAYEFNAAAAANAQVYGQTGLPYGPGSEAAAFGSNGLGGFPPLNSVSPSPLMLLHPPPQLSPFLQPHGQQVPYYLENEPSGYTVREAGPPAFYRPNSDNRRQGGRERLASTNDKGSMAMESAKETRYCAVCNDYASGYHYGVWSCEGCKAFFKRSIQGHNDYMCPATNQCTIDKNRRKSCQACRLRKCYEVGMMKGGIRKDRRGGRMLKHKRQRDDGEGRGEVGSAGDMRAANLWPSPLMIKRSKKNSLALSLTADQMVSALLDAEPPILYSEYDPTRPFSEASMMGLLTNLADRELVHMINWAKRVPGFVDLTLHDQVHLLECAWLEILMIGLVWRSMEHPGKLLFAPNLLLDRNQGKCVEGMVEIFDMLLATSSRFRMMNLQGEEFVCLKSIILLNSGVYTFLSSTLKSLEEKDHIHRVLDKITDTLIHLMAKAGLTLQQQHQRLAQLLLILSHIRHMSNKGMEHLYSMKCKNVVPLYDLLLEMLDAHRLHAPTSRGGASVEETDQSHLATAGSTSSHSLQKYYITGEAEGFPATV
Androgen receptor (Homo sapiens), sequence (P10275 whole entry, looked up): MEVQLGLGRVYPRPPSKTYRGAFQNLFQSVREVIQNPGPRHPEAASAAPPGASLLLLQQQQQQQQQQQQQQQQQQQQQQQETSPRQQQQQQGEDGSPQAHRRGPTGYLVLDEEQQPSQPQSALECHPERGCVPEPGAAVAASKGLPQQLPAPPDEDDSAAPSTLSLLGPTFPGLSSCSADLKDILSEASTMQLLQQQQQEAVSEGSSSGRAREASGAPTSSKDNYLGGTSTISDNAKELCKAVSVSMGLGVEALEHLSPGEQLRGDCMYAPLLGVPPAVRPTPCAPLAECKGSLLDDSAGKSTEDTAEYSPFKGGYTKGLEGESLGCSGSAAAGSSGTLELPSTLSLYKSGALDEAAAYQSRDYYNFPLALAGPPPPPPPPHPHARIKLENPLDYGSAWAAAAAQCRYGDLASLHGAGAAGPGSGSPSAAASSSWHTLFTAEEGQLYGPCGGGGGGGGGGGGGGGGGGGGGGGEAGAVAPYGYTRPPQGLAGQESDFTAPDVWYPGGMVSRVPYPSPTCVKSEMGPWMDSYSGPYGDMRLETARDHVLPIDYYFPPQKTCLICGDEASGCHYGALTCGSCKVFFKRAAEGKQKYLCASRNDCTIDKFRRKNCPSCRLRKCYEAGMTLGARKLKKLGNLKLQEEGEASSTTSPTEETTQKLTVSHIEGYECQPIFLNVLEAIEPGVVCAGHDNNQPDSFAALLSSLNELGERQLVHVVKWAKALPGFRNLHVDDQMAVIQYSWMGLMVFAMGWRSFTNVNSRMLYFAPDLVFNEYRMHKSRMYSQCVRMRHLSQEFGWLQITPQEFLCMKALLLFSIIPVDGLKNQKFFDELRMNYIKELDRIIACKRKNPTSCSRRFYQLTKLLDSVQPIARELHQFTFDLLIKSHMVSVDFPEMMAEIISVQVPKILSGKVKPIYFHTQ
Aromatase (Homo sapiens), sequence (P11511 whole entry, looked up): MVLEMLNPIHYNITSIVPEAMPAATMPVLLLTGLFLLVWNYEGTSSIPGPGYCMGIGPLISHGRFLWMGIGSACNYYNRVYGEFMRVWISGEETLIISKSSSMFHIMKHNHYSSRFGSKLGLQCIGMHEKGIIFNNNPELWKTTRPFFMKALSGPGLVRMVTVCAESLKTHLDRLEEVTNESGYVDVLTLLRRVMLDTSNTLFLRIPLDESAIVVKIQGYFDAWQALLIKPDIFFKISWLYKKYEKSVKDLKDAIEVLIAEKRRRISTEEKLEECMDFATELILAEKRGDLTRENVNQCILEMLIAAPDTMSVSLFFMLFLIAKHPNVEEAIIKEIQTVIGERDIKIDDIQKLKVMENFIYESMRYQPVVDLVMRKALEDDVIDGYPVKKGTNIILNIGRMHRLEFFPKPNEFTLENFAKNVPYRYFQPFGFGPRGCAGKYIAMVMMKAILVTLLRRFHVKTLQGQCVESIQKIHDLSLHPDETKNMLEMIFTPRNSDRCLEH

Cc1nc(-c2ccccn2)ncc1C(=O)Nn1cc(C)c2cc(F)ccc21
active: [2] 61.1 µM | [3] 61.1 µM | [4] 30.6 µM | [5] 49 µM
inactive: [1] | [6] | [7] | [8] | [9] | [10] | [11] | [12] | [13] | [14] | [15] | Aromatase (Homo sapiens)

CCNCCO
inactive: [1] | [2] | [3] | [4] | [8] | [9] | [10] | [11] | [13] | [15] | Aromatase (Homo sapiens)

CC(=O)N(CC(O)CN(C(C)=O)c1c(I)c(C(=O)NCC(O)CO)c(I)c(C(=O)NCC(O)CO)c1I)c1c(I)c(C(=O)NCC(O)CO)c(I)c(C(=O)NCC(O)CO)c1I (stereo unspecified)
inactive: [1] | [2] | [3] | [4] | [8] | [10] | [11] | [12] | [13] | [14] | [16] | [17] | [15] | Aromatase (Homo sapiens)

CC(=O)Nc1ccc(C)c(Cl)c1
inactive: [1] | [2] | [3] | [4] | [8] | [9] | [10] | [11] | [13] | [15] | Aromatase (Homo sapiens)

NNS(=O)(=O)c1ccc(Oc2ccc(S(=O)(=O)NN)cc2)cc1
inactive: [1] | [2] | [4] | [8] | [10] | [11] | [12] | [13] | [14] | [16] | [17] | [15] | Aromatase (Homo sapiens)
active: [3] 27.3 µM

Cc1cc(NS(=O)(=O)c2ccc(N)cc2)nc(C)n1
inactive: [1] | [2] | [3] | [18] | [8] | [9] | [10] | [11] | [12] | [13] | [14] | [16] | [17] | [15] | Aromatase (Homo sapiens)

CS(=O)(=O)c1ccc([C@@H](O)[C@@H](CF)NC(=O)C(Cl)Cl)cc1
active: [2] 4.03 µM | [3] 6.39 µM | [4] 7.17 µM
inactive: [1] | [8] | [10] | [11] | [12] | [13] | [14] | [16] | [15] | Aromatase (Homo sapiens)

CC(=O)Oc1cc(C(C)C)c(OCCN(C)C)cc1C
inactive: [1] | [2] | [3] | [4] | [8] | [9] | [11] | [13] | Aromatase (Homo sapiens)

NCCC(O)(P(=O)(O)O)P(=O)(O)O
inactive: [1] | [2] | [3] | [4] | [8] | [13] | [15] | Aromatase (Homo sapiens)

CCN[C@H]1CN(CCCOC)S(=O)(=O)c2sc(S(N)(=O)=O)cc21
inactive: [1] | [2] | [3] | [4] | [8] | [9] | [10] | [11] | [12] | [13] | [14] | [16] | [17] | [15] | Aromatase (Homo sapiens)

CN(C)C(=O)NC1(c2ccccc2)CCN(CCC[C@]2(c3ccc(Cl)c(Cl)c3)CCCN(C(=O)c3ccccc3)C2)CC1
inactive: [1] | [8] | [12] | [13] | [14] | [16] | [17] | Aromatase (Homo sapiens)
active: [2] 10.3 µM | [3] 14.6 µM | [4] 9.2 µM | [9] 5.17 µM

CCCCCCCCOC(=O)CCCCCCCCC(=O)OCCCCCCCC
inactive: [1] | [18] | [8] | [9] | [10] | [11] | [12] | [13] | [14] | [16] | [17] | [15] | Aromatase (Homo sapiens)
active: [2] 68.6 µM | [3] 17.2 µM

O=C(O)c1cccc(Cl)c1Cl
inactive: [1] | [2] | [3] | [4] | [8] | [12] | [13] | [14] | [16] | [17] | [15] | Aromatase (Homo sapiens)

CCC(=O)c1ccc2c(c1)N(CCCN(C)C)c1ccccc1S2
active: [2] 4.73 µM | [3] 8.41 µM | [4] 7.5 µM | [9] 7.5 µM | [10] 7.5 µM
inactive: [1] | [6] | [7] | [13]

CC(C)OC(C)C
inactive: [1] | [2] | [3] | [4] | [8] | [11] | [12] | [13] | [14] | [16] | [17] | [15] | Aromatase (Homo sapiens)

CCCCNC(=S)NCCCC
active: [2] 48.6 µM | [3] 34.4 µM | [4] 24.3 µM
inactive: [1] | [8] | [9] | [10] | [11] | [12] | [13] | [14] | [16] | [17] | [15] | Aromatase (Homo sapiens)

CCN(O)CC
inactive: [1] | [2] | [3] | [4] | [8] | [10] | [11] | [13] | [15] | Aromatase (Homo sapiens)

OCc1ccccc1O
inactive: [1] | [2] | [3] | [4] | [8] | [9] | [10] | [11] | [13] | [15] | Aromatase (Homo sapiens)

Cc1ccsc1C(=CCCN1CCC[C@@H](C(=O)O)C1)c1sccc1C
inactive: [1] | [2] | [3] | [4] | [5] | [6] | [7] | [8] | [19] | [9] | [10] | [11] | [12] | [13] | [14] | [17] | [15] | Aromatase (Homo sapiens)
active: [16] 21.1 µM

C=CCCC=C
inactive: [1] | [2] | [3] | [4] | [8] | [9] | [11] | [12] | [13] | [14] | [16] | [17] | [15] | Aromatase (Homo sapiens)
